Among the data in PMC11062922 (Nature Chemical Biology, 2023) are potency estimated from few doses values, retold here.

Holding throughout (design): species or system human, MV4-11 + K-562 + COLO205 + SK-N-BE2 + OVCAR-8
One assay relates to MAP2K5. As to conditions: read-out: apparent Kd, n = 1.
For the next assay, the system named is TAOK1. As to conditions: read-out: apparent Kd, n = 1.
A further assay has as its system NTRK1. As to conditions: read-out: apparent Kd, n = 1.
In another assay the test system is PRKCI. Conditions: read-out: apparent Kd, n = 1.
The subject of the next assay is CSNK1G1. As to conditions: read-out: apparent Kd, n = 1.
Another assay concerns MAPK1. As to conditions: read-out: apparent Kd, compound concentrations: 100 nM and 1000 nM (sheet 'Samples'), n = 1.
The next assay deals with SYK. As to conditions: read-out: apparent Kd, n = 1.
The test system of another assay is AKT1. Conditions: read-out: apparent Kd, n = 1.
The test system of a further assay is MAPK11. As to conditions: read-out: apparent Kd, n = 1.
The next assay concerns PIM1. As to conditions: read-out: apparent Kd, n = 1.
A further assay relates to CAMK4. Conditions: read-out: apparent Kd, n = 1.
The subject of the next assay is MERTK. As to conditions: read-out: apparent Kd, compound concentrations: 100 nM and 1000 nM (sheet 'Samples'), n = 1.
For another assay, the system named is PRKX;PRKY. Conditions: read-out: apparent Kd, n = 1.
The test system of another assay is IRAK1. Conditions: read-out: apparent Kd; compound concentrations:100 nM and 1000 nM (sheet 'Samples'); n = 1.
For another assay, the system named is TBK1. As to conditions: read-out: apparent Kd; compound concentrations:100 nM and 1000 nM (sheet 'Samples'); n = 1.
The subject of the next assay is ERN1. Conditions: read-out: apparent Kd, n = 1.
A further assay relates to PRKDC. As to conditions: read-out: apparent Kd; compound concentrations: 100 nM and 1000 nM (sheet 'Samples'), CATDS: 3.7580559894827101E-2; n = 1.
[1] abbreviates: compound concentrations:100 nM and 1000 nM (sheet 'Samples').

Read-outs that look alike come from different tables or passages of the source.

As for `Cc1cccc(Nc2nc(N[C@H]3CCNC3)ncc2C(N)=O)c1.Cl` [GSK2197149A], in the assay with MAP2K5 (setting [1]), the potency estimated from few doses was 1170 nM.
For `NC(=O)c1cc(-c2ccccc2)cc2c(C3CCNCC3)c[nH]c12` [GSK301362A], the potency estimated from few doses with TAOK1 (setting [1]) is 1500 nM.
For `Cl.Cl.NC(CNC(=O)c1cc(Br)c(-c2ccnc3[nH]ccc23)s1)c1ccccc1.NC(CNC(=O)c1cc(Br)c(-c2ccnc3[nH]ccc23)s1)c1ccccc1` (stereo not shown) [GSK1322949A], the potency estimated from few doses in the assay on NTRK1 (compound concentrations: 100 nM and 1000 nM (sheet 'Samples'), CATDS: 2.41440168152992E-2) is 2140 nM; with PRKCI (compound concentrations: 100 nM and 1000 nM (sheet 'Samples'), CATDS: 2.43099453780894E-2) it was 2100 nM.
On to `CNc1cc(-c2ccc3c(N)n[nH]c3c2)nc(N)n1` [GSK2224810A], for which the potency estimated from few doses with CSNK1G1 (setting [1]) is 2200 nM.
With `O=C(O)C(F)(F)F.O=c1[nH]ccc2nc(N[C@@H]3CCNC3)nc(Nc3ccc4c(c3)S(=O)(=O)CC4)c12` [GSK2181306A], the potency estimated from few doses with CSNK1G1 (compound concentrations: 100 nM and 1000 nM (sheet 'Samples'), CATDS: 8.6672996654843307E-3) was 1380 nM; in the assay with MAP2K5 (compound concentrations: 100 nM and 1000 nM (sheet 'Samples'), CATDS: 1.2089918500056101E-2), 509 nM; with MAPK1 (CATDS: 9.4433771330179501E-3), 1020 nM; in the assay with SYK (compound concentrations: 100 nM and 1000 nM (sheet 'Samples'), CATDS: 8.7741915408421998E-3) it was 1320 nM.
As to `CCn1c(-c2cccnc2O)nc2cnccc21` [SB-736715], the potency estimated from few doses in the assay on AKT1 (compound concentrations: 100 nM and 1000 nM (sheet 'Samples'), CATDS: 1.3570938887082299E-2) is 1610 nM; in the assay on CSNK1G1 (compound concentrations: 100 nM and 1000 nM (sheet 'Samples'), CATDS: 1.6371117072737501E-2), 1080 nM; in the assay on MAPK11 (compound concentrations: 100 nM and 1000 nM (sheet 'Samples'), CATDS: 1.30714391114645E-2), 1760 nM; in the assay on PIM1 (compound concentrations: 100 nM and 1000 nM (sheet 'Samples'), CATDS: 1.79844140695006E-2), 909 nM; in the assay on PRKCI (compound concentrations: 100 nM and 1000 nM (sheet 'Samples'), CATDS: 1.2421041550088101E-2), 2000 nM; in the assay with SYK (compound concentrations: 100 nM and 1000 nM (sheet 'Samples'), CATDS: 1.27185371688364E-2), 1880 nM.
`Cc1ccccc1-n1ncc(C(=O)c2ccccc2)c1N` [RO1151248-000]: the potency estimated from few doses in the assay on MAPK11 (compound concentrations: 100 nM and 1000 nM (sheet 'Samples'), CATDS: 3.0870042087065699E-2) was 552 nM.
Turning to `O=C(O)C(F)(F)F.O=C(O)C(F)(F)F.O=c1[nH]ccc2nc(N[C@@H]3CCCNC3)nc(Nc3ccc(S(=O)(=O)N4CCOCC4)cc3)c12.O=c1[nH]ccc2nc(N[C@@H]3CCCNC3)nc(Nc3ccc(S(=O)(=O)N4CCOCC4)cc3)c12` [GSK2177277A], the potency estimated from few doses in the assay with CAMK4 (compound concentrations: 100 nM and 1000 nM (sheet 'Samples'), CATDS: 6.74489650552607E-3) was 1190 nM; in the assay on CSNK1G1 (compound concentrations: 100 nM and 1000 nM (sheet 'Samples'), CATDS: 7.1909422101758503E-3), 882 nM; with MAP2K5 (compound concentrations: 100 nM and 1000 nM (sheet 'Samples'), CATDS: 1.4569473169207601E-2), 103 nM; in the assay with MERTK (CATDS: 1.1592861489919001E-2), 181 nM; in the assay with TAOK1 (compound concentrations: 100 nM and 1000 nM (sheet 'Samples'), CATDS: 1.8448588679872001E-2), 61.9 nM.
Turning to `CCN(CC)Cc1ccc(Nc2nccc(-c3cnn4ncccc34)n2)cc1` [GW780056X], the potency estimated from few doses with NTRK1 (compound concentrations: 100 nM and 1000 nM (sheet 'Samples'), CATDS: 2.09044703121741E-2) was 1140 nM.
For `c1cnn2ncc(-c3ccnc(Nc4ccc5c(c4)OCCO5)n3)c2c1` [GW806290X], the potency estimated from few doses with AKT1 (compound concentrations: 100 nM and 1000 nM (sheet 'Samples'), CATDS: 2.02119935433384E-2) was 1930 nM.
With `CCn1c(-c2nonc2N)nc2c(C#CC(C)(C)O)nc(O[C@@H](CN)c3ccccc3)cc21.O=C(O)C(F)(F)F` [GSK1007102B], the potency estimated from few doses is 1120 nM with AKT1 (setting [1]) and 83.5 nM with PRKX;PRKY (setting [1]).
Consider `CS(=O)(=O)CCn1c(=O)c(Oc2ccc(F)cc2F)cc2cnc(NC3CCOCC3)nc21` [RO5027956-000], for which the potency estimated from few doses in the assay with MAPK11 (setting [1]) was 1730 nM.
Consider `CN(C)CC(O)COc1ccc(Nc2nccc(-c3cnn4nc(N5CCOCC5)ccc34)n2)cc1` (stereo not shown) [GW767488X], for which, in the assay with IRAK1, the potency estimated from few doses was 80 nM.
As for `COc1cc[nH]c1/C=C1\C(=O)Nc2ccc(F)c(C#CC3(O)CCNCC3)c21.Cl` [RO0282986-001], the potency estimated from few doses in the assay on NTRK1 (compound concentrations: 100 nM and 1000 nM (sheet 'Samples'), CATDS: 9.7350807133640294E-3) is 1470 nM.
With `O=C(O)C(F)(F)F.O=c1[nH]ccc2nc(N[C@@H]3CCNC3)nc(Nc3cc(Cl)cc(Cl)c3)c12` [GSK2188764A], the potency estimated from few doses is 977 nM in the assay on CAMK4 (setting [1]) and 207 nM in the assay with MAP2K5 (setting [1]).
Turning to `CC(C)Oc1ccc2c(-c3ccnc(Nc4ccc(N5CCN(C)CC5)cc4)n3)cnn2n1` [GW696155X], the values for the potency estimated from few doses in the assay on IRAK1, in the assay on TAOK1 (setting [1]) and in the assay on TBK1 were 769 nM, 1580 nM and 621 nM, respectively.
With `CC(C)Nc1cc(-c2ccc3c(N)n[nH]c3c2)nc(N)n1` [GSK2221681A], in the assay on PRKX;PRKY (setting [1]), the potency estimated from few doses is 1270 nM.
For the molecule `Nc1nc(-c2ccc3c(N)n[nH]c3c2)cc(N2CCCC(NC(=O)c3ccccc3)C2)n1` (stereo not shown) [GSK2286775B], the potency estimated from few doses was 1090 nM in the assay with CAMK4 (setting [1]) and 342 nM in the assay on TBK1.
`Cl.Cn1c(=O)c(Cc2ccccc2F)cc2cnc(NC3CCOCC3)nc21` [RO3305377-001]: the potency estimated from few doses in the assay on CAMK4 (compound concentrations: 100 nM and 1000 nM (sheet 'Samples'), CATDS: 1.6194401739627301E-2) is 2150 nM.
On to `O=C(Nc1n[nH]c2nc(-c3ccccc3O)ccc12)C1CC1` [SB-711880], for which the potency estimated from few doses in the assay on ERN1 (setting [1]) is 1700 nM; with SYK (setting [1]), 1760 nM.
On to `O=C1N=C(NCCc2ccccc2Cl)S/C1=C\c1ccc2ncccc2c1` [RO4498484-000], for which the potency estimated from few doses in the assay with PRKX;PRKY (compound concentrations: 100 nM and 1000 nM (sheet 'Samples'), CATDS: 5.9384973682941697E-2) was 1830 nM.
For `CN[C@H](C#Cc1c(F)ccc2c1/C(=C/c1[nH]ccc1OC)C(=O)N2)CO.Cl` [RO0283049-001], the potency estimated from few doses with NTRK1 (compound concentrations: 100 nM and 1000 nM (sheet 'Samples'), CATDS: 2.3877325037377599E-2) was 949 nM.
Consider `CCn1c(-c2nonc2N)nc2cncc(Br)c21` [SB-738004], for which the potency estimated from few doses in the assay on PRKCI (setting [1]) was 483 nM.
Regarding `COc1cccc(C2=C(c3c(C)n(C)c4ccccc34)C(=O)NC2=O)c1` [RO3300167-000], the potency estimated from few doses with ERN1 (compound concentrations: 100 nM and 1000 nM (sheet 'Samples'), CATDS: 7.9309280446682603E-2) was 1540 nM.
For `CCn1c(-c2nonc2N)nc2cncc(C(=O)N3CC[C@H](N)C3)c21.Cl` [SB-772077-B], the figures for the potency estimated from few doses with PIM1 (setting [1]) and with PRKCI (setting [1]) were 30.8 nM and 606 nM, respectively.
For `Nc1nccc(-c2ccc3c(N)n[nH]c3c2)n1` [GSK1034945A], the potency estimated from few doses in the assay with PRKCI (setting [1]) was 1240 nM.
Regarding `Cc1cc(NC(=O)c2cccc(NC(=O)/C=C/CN(C)C)c2)ccc1Nc1nccc(-c2cccnc2)n1` [JNK-IN-7], the potency estimated from few doses with IRAK1 is 111 nM.
Regarding `Cn1cc(C2=C(c3c(S(C)=O)n(C)c4ccccc34)C(=O)NC2=O)c2ccccc21` (stereo not shown) [RO0317379-000], the potency estimated from few doses with MERTK (CATDS: 0.152685994301652) was 590 nM.
Regarding `COc1cc[nH]c1/C=C1\C(=O)Nc2ccc(F)c(C#C[C@@H](O)[C@@H](N)[C@@H](C)O)c21` [RO0283120-000], the potency estimated from few doses in the assay on NTRK1 (setting [1]) was 1430 nM.
Consider `COc1cc[nH]c1/C=C1\C(=O)Nc2ccc([N+](=O)[O-])c(N3CC[C@@H](O)C3)c21` [RO0504985-000], for which the potency estimated from few doses in the assay on NTRK1 (compound concentrations: 100 nM and 1000 nM (sheet 'Samples'), CATDS: 3.6845933962960403E-2) is 886 nM.
For `Cc1occc1-c1nc(N)c(OC[C@@H](N)Cc2c[nH]c3ccccc23)cc1-c1cc2c(C)n[nH]c2cn1` [GSK1660450B], the potency estimated from few doses in the assay with CSNK1G1 (setting [1]) was 1340 nM; with PIM1 (setting [1]), 92.7 nM; in the assay on TAOK1 (setting [1]), 12 nM.
For `CCC(CC)(CC)n1cnc2c(N)ncnc21` [SKF-97620], the potency estimated from few doses in the assay on MAPK1 (CATDS: 2.7105315036477701E-2) was 1350 nM; in the assay with PRKDC it was 583 nM.
